The source made the active and inactive calls.
What was measured:
[1] = system: Plasmodium falciparum Sir2 (PF13_0152, Sir2A); test: pfSir2 binders on small-molecule microarrays, primary screen, biochemical, small-molecule microarray, 635 nm fluorescence (AID 1098); conditions: small-molecule microarray binding, fluorescence 635 nm; higher = more signal;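 further: score merges spot fluorescence intensity with its signal-to-noise ratio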
[2] = small-molecule microarray binders of probe aDKK1, primary screen, biochemical, biotinylated probe, 635/667 nm fluorescence (AID 1099); conditions: higher = more signal;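 further: score merges 667nm spot fluorescence with signal to noise across triplicate slides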
[3] = small-molecule microarray binders of probe aCHRDL2, primary screen, biochemical, biotinylated probe, 635/667 nm fluorescence (AID 1100); conditions: higher = more signal
[4] = splicing luciferase reporter signal modulators, primary screen, spliceosome inhibition project, cell-based, HEK293, splice +/- reporter (AID 1101); conditions: luminescence, 24 h, higher = more signal, called active from +8 up or from −8 down;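 further: HEK293 cells carrying a splicing-competent luciferase reporter gene; test concentration not given here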
[5] = target: Fibroblast growth factor 10 (Homo sapiens) (UniProt O15520); test: FGF10 binders on small-molecule microarrays, primary screen, biochemical, small-molecule microarray, 635 nm fluorescence (AID 1102); conditions: FGF10 binding, fluorescence 635 nm, higher = more signal
Chain of Fibroblast growth factor 10 (Homo sapiens) (O15520 whole entry, looked up): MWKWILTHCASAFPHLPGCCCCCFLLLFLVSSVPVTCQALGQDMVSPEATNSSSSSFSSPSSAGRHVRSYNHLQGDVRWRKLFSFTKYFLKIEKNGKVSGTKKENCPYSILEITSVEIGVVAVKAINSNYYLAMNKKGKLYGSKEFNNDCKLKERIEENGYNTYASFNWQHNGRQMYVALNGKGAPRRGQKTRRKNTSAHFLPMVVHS

[6] = system: glycogen synthase kinase-3 (GSK3A per assay name; protocol says GSK3B); test: GSK3 binders on small-molecule microarrays, primary screen, biochemical, small-molecule microarray, 635 nm fluorescence, GSK3A (AID 1103); conditions: small-molecule microarray binding, fluorescence 635 nm; higher = more signal; further: the record names both GSK3A and GSK3B
[7] = target: Epidermal growth factor receptor (Homo sapiens) (UniProt P00533); test: EGFR binders on small-molecule microarrays, primary screen, biochemical, small-molecule microarray, 635 nm fluorescence (AID 1104); conditions: EGFR binding, higher = more signal;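 further: score merges 667 nm emission intensity with spot signal to noise over triplicate slides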
Chain of Epidermal growth factor receptor (Homo sapiens) (P00533 whole entry, looked up): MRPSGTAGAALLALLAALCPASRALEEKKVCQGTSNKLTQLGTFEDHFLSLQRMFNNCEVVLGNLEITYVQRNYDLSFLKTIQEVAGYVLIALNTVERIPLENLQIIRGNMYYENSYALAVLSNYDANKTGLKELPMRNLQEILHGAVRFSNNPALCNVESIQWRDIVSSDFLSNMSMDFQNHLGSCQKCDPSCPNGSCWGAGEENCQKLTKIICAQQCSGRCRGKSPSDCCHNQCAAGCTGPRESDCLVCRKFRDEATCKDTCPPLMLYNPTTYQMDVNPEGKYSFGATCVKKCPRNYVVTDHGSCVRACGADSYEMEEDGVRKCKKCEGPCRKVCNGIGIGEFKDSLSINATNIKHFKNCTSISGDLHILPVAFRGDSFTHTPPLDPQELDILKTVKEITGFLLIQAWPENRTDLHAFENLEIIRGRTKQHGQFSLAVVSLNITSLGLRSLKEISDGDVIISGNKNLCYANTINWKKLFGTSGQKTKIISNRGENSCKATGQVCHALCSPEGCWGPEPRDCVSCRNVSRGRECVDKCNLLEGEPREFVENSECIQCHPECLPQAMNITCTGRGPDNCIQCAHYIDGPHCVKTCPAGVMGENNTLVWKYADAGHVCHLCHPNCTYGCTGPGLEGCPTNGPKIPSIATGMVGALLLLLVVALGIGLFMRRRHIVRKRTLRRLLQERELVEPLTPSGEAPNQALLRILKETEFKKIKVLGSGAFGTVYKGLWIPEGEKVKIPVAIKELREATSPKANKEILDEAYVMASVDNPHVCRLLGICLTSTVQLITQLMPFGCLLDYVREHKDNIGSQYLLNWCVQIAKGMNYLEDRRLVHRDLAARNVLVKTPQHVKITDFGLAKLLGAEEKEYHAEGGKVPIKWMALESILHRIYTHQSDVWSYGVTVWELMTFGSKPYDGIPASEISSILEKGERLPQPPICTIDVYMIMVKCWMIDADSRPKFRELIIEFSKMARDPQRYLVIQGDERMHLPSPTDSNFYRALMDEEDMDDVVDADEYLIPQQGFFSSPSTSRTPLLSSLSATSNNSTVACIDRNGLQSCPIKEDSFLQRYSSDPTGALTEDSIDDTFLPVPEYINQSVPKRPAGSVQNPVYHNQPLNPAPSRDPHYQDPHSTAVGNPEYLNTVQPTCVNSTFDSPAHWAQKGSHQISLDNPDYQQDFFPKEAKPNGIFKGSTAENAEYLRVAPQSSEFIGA

[8] = target: Follistatin-related protein 3 (Homo sapiens) (UniProt O95633); test: FSTL3 binders on small-molecule microarrays, primary screen, biochemical, small-molecule microarray, 635 nm fluorescence (AID 1105); conditions: FSTL3 binding, higher = more signal;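 further: score merges emission near 667 nm and signal to noise per printed spot across three slides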
Chain of Follistatin-related protein 3 (Homo sapiens) (O95633 whole entry, looked up): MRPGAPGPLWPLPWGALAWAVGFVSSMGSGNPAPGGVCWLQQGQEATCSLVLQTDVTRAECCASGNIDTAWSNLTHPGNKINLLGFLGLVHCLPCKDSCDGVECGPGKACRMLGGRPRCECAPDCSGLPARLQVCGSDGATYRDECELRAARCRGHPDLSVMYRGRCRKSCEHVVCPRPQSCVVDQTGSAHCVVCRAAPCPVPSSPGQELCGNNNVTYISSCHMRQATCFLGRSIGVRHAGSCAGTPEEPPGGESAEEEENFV

[9] = target: Dickkopf-related protein 1 (Homo sapiens) (UniProt O94907); test: DKK1 binders on small-molecule microarrays, primary screen, biochemical, small-molecule microarray, 635 nm fluorescence scan (AID 1106); conditions: DKK1 binding, higher = more signal;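 further: score merges emission near 667 nm with signal to noise over three replicate slides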
Chain of Dickkopf-related protein 1 (Homo sapiens) (O94907 whole entry, looked up): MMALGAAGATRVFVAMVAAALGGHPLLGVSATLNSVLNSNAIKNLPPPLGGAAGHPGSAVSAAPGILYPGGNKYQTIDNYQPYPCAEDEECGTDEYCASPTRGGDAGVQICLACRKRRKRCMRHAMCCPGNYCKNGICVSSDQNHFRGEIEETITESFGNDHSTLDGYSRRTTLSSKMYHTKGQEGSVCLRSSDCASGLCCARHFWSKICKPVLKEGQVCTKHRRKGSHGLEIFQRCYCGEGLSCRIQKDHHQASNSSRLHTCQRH

[10] = system: Inhibin beta A chain (activin A); test: INHBA (activin A) binders on microarrays, primary screen, biochemical, small-molecule microarray, 635 nm fluorescence scan (AID 1107); conditions: small-molecule microarray binding, higher = more signal;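 further: mouse activin A protein probed at 4.33 µg/mL on printed slides; score merges bound-protein fluorescence near 667 nm with spot signal-to-noise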
[11] = system: Human papillomavirus type 1a protein E7 (residues 44-93); test: HPV1a E7 fragment binders on microarrays, primary screen, biochemical, small-molecule microarray, residues 44-93, 635 nm fluorescence (AID 1108); conditions: small-molecule microarray binding, fluorescence 635 nm; higher = more signal;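 further: E7 fragment applied at 1 µg/mL in TBST for 1 h at 4 C; score combines spot fluorescence with its signal to noise ratio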
[12] = modulators of HCV replicon luciferase signal, primary screen, HCV replication inhibitor project, Huh7 cells, luciferase reporter (AID 1109); conditions: 48 h, higher = more signal;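 further: huh7 hepatoma cells harbouring a luciferase neomycin HCV replicon reporter; luciferase luminescence as measure of HCV replicon replication; test concentration not given here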
[13] = target: Left-right determination factor 2 (Homo sapiens) (UniProt O00292); test: LEFTY2 binders on small-molecule microarrays, primary screen, biochemical, small-molecule microarray, 635 nm fluorescence scan (AID 1110); conditions: LEFTY2 binding, higher = more signal
Chain of Left-right determination factor 2 (Homo sapiens) (O00292 whole entry, looked up): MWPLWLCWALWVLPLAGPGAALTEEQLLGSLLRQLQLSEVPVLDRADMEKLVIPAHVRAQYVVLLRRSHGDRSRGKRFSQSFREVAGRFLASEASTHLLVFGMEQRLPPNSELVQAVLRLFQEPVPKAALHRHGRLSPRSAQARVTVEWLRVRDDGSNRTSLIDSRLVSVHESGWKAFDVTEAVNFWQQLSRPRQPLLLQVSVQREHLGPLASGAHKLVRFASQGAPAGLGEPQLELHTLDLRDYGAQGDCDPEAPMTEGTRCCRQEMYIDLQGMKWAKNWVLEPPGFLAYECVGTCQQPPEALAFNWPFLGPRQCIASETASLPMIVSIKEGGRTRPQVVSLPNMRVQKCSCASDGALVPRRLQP

[14] = target: Calmodulin-1 (Homo sapiens) (UniProt P0DP23); test: CALM1 binders on microarrays, EGTA buffer, profiling panel, biochemical, small-molecule microarray, Cy5-labelled CALM1 (AID 1111); conditions: Cy5-CALM1 binding fluorescence, higher = more signal;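 further: labelled calmodulin applied in Tris saline Tween buffer holding calcium plus EGTA and DTT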
[15] = target: Calmodulin-1 (Homo sapiens) (UniProt P0DP23); test: calcium-bound CALM1 binders on microarrays, profiling panel, artefact control for SMM control-protein annotation, biochemical, small-molecule microarray, Cy5-labelled CALM1, plus calcium (AID 1112); conditions: Cy5-CALM1 binding fluorescence, higher = more signal;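 further: score merges spot fluorescence with signal to noise from triplicate slides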
[16] = small-molecule microarray binders of probe aWnt5a, primary screen, biochemical, biotinylated probe, 635/667 nm fluorescence (AID 1113); conditions: higher = more signal;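 further: score merges 667 nm fluorescence intensity with signal-to-noise per printed feature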
[17] = small-molecule microarray binders of probe aShh, primary screen, biochemical, biotinylated probe, 635/667 nm fluorescence (AID 1114); conditions: higher = more signal;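 further: probe is biotin-labelled aShh protein from a stem cell growth factor screen; measures binding of labelled protein to compounds printed on the slide; score merges feature fluorescence at 667 nm with signal-to-noise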
[18] = small-molecule microarray binders of probe aNog, primary screen, biochemical, biotinylated probe, 635/667 nm fluorescence (AID 1115); conditions: higher = more signal;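 further: probe is biotinylated aNog protein used at 0.15 µg/mL for 1 h at 4 C; z-score combines 667 nm fluorescence of each spot with its signal to noise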
[19] = target: Torsin-1A-interacting protein 1 (Homo sapiens) (UniProt Q5JTV8); test: LAP1 binders from COS7 cell lysate, primary screen, small-molecule microarray, 635/667 nm fluorescence (AID 1116); conditions: COS7-hLAP1 lysate binding, 635 nm fluorescence, higher = more signal
Chain of Torsin-1A-interacting protein 1 (Homo sapiens) (Q5JTV8 whole entry, looked up): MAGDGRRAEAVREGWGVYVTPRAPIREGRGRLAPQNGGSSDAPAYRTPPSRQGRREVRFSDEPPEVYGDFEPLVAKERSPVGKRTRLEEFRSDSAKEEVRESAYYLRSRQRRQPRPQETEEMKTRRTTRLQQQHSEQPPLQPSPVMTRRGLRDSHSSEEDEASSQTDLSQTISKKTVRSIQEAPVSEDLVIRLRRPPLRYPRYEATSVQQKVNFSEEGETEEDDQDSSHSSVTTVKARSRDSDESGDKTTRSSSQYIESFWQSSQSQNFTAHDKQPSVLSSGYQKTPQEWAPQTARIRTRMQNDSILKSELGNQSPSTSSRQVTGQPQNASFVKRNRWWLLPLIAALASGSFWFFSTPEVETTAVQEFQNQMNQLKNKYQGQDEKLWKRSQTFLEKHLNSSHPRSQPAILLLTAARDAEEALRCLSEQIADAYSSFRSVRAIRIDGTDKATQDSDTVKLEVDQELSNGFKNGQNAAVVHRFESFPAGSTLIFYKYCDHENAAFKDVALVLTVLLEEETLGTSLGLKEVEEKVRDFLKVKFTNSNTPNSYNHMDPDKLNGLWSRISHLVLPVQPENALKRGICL

[20] = target: Alpha-bungarotoxin (Bungarus multicinctus) (UniProt P60615); test: alpha-bungarotoxin binders on microarray, profiling panel, artefact control for SMM control protein annotation, biochemical, small-molecule microarray, Alexa647 label, 635/667 nm fluorescence (AID 1117); conditions: alpha-BTX-A647 binding fluorescence, higher = more signal
Chain of Alpha-bungarotoxin (Bungarus multicinctus) (P60615 whole entry, looked up): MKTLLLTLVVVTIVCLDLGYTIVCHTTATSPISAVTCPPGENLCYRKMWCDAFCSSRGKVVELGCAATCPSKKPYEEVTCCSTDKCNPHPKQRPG

Row | Compound | composite z-score [1] | composite z-score [2] | composite z-score [3] | z-score [4] | composite z-score [5] | composite z-score [6] | composite z-score [7] | composite z-score [8] | composite z-score [9] | composite z-score [10] | composite z-score [11] | z-score [12] | composite z-score [13] | composite z-score [14] | composite z-score [15] | composite z-score [16] | composite z-score [17] | composite z-score [18] | composite z-score [19] | composite z-score [20]
1 | COc1cc(NN2C(C(O)c3ccco3)C=CC3C(=O)N(C)C(=O)C32)cc(OC)c1OC (stereo not given) | 1.5 | 0.88 | 0.469 | 0.579 (inactive) | 0.138 | 1.1 | -0.169 | 0.0253 | 0.216 | 0.752 | 0.02 | -0.0965 | 0.173 | 0.723 | -0.0913 | 0.107 | 0.394 | 0.415 | 0.447 | 0.509
2 | CCCCC(CC)C(O)C1C=CC2C(=O)N(c3ccccc3)C(=O)C2N1Nc1ccc(C#N)cc1 (stereo not given) | 0.976 | 1.33 | 0.813 | 0.037 (inactive) | 1.11 | 1.32 | 0.217 | 1.28 | 0.0492 | 0.783 | 1.44 | -0.67 | 0.111 | 1.35 | 0.467 | 0.267 | 0.348 | 1.97 | 0.336 | 1.45
3 | O=C1C2C=CC(C(O)C3CC=CCC3)N(Nc3ccccc3)C2C(=O)N1c1ccccc1 (stereo not given) | 1.33 | 1.13 | 1.12 | -0.225 (inactive) | 0.154 | 0.466 | 0.303 | 1.03 | 0.333 | 1.68 | 1.44 | -0.463 | 0.0066 | 1.08 | -0.0425 | -0.098 | 0.128 | 0.821 | 0.946 | 1.78
4 | O=C1C[C@]2(c3ccc([N+](=O)[O-])cc3)C(=O)N(C3CC3)c3cc(CO)ccc3[C@H]2N1CC12CC3CC(CC(C3)C1)C2 | 0.437 | -0.105 | 0.617 | -0.922 (inactive) | -0.511 | -0.393 | -0.951 | -0.924 | -0.769 | -0.383 | 0.471 | -0.479 | -1.6 | -0.448 | -0.87 | -0.148 | -0.124 | 0.632 | -0.604 | -0.444
5 | CC(C)C(O)C1C=CC2C(=O)N(c3ccccc3)C(=O)C2N1Nc1ccccc1 (stereo not given) | 1.06 | 0.584 | 0.432 | -0.307 (inactive) | 1.22 | 0.0942 | 0.34 | 1.41 | -0.0988 | 0.326 | 1.5 | -0.831 | 0.138 | 1.71 | 0.325 | 0.0324 | -0.156 | 1.32 | 1.1 | 1.23
6 | COCCCNC(=O)[C@@]1(Sc2ccc(C)cc2)CC(=O)N(C2Cc3ccccc3C2)[C@@H]1c1ccc(CO)cc1 | 1.06 | 0.106 | 0.899 | -0.866 (inactive) | -1.39 | -0.429 | -0.787 | -1.42 | -1.76 | -0.115 | 0.52 | -0.849 | -1.15 | -0.176 | -0.0232 | -0.227 | -0.2 | 0.551 | 0.423 | -0.715
